CRE Fsk mod: alters forskolin-stimulated CRE reporter signaling in CHO cells. AID 662. 71,000 tested, 2.5% active. Potency, µM (series often up to 38.2 µM), hits mostly activators. CHO CRE-bla reporter (cAMP response element driving beta-lactamase), forskolin EC10, beta-lactamase ratio; active = well fitted activation curve with a large enough effect in the signal ratio, with a control signal flat, not every such curve was filed as active; inconclusive = small, poorly fitted or top-dose-only effect, or effect the other way, or a change in a side signal; the % refers to the signal ratio
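Beta-lactamase reporter under a cAMP responsive element in CHO cells; compounds tested in titration series against EC10 NKH 477, 3 h at 37 °C. Read-out: CCF4 FRET ratio 460nm/530nm (excitation 405nm) giving %Activity, fitted to AC50.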
Tau filament bind: binders of human tau filaments; P10636; recombinant tau filaments, thioflavin S fluorescence, 15 h; filaments grown with octadecylsulfate alongside compound; Potency, µM (top dose mostly 57.1 µM); 71,000 tested, 2% active; AID 596;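 also: actives lower thioflavin S fluorescence by blocking filaments or displacing dye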
Target sequence (P10636 whole entry, looked up): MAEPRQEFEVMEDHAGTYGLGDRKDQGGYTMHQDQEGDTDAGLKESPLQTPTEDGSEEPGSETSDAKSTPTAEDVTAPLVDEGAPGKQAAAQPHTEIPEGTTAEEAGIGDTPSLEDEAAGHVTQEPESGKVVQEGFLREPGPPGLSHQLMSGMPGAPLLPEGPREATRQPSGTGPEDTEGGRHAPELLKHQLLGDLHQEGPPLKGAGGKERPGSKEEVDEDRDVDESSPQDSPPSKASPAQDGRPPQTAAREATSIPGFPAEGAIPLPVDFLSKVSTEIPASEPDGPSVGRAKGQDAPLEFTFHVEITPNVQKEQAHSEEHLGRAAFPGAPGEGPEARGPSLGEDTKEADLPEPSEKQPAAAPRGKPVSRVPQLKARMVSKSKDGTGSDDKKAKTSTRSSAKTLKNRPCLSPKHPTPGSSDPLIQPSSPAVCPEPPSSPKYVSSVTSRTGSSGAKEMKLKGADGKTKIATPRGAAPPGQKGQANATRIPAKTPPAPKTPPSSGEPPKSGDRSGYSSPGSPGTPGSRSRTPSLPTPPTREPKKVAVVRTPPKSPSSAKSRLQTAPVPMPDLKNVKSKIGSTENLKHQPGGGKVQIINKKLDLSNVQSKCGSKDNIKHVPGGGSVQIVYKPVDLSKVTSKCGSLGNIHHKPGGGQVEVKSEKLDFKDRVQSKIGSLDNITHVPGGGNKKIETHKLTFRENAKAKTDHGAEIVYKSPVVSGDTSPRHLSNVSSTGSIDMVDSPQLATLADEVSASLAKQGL
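Recombinant tau protein (human, 1 uM final) plus 30 uM ODS in HEPES pH 7.4 with NaCl, DTT and thioflavine S. Compound present from the start; fluorescence at 510 nm after 15 h, 37 C.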
HEK293 cAMP cs: counter-screen for TSHR agonists: cAMP increase in parental HEK293; parental HEK293 CNG cAMP sensor, membrane potential fluorescence; Potency, µM (series often up to 57.1 µM), hits mostly activators; 73,000 tested, 2.5% active; AID 938; also: nearly all actives have a fitted effect of over 55% in size
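Counterscreen for endogenous-receptor signalling: CNG-channel HEK 293 cells report cAMP rise by membrane depolarization. After 60 min dye equilibration with 100 uM RO 20-1724, compounds incubated 30 min before bottom-read fluorescence at 590 nm.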
ERK AVP block: blocks ERK signaling stimulated by vasopressin; HEK293-V1b, vasopressin-stimulated pERK AlphaScreen; 72,000 tested, 0.99% active; AID 995; Potency, µM (top dose mostly 57.5 µM), hits mostly inhibitors; also: nearly all actives have a fitted effect of over 55% in size
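HEK293 cells stably expressing V1b receptor, preincubated 30 min at 37 °C with compound, then stimulated 5 min with 25 nM vasopressin. Phospho-ERK by AlphaScreen SureFire after 5 h RT; normalized to DMSO and vasopressin; AC50 by Hill fit.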
TSHR agonist: activates the human thyroid stimulating hormone receptor; HEK293-CNG-TSHR cells (CNG channel as cAMP sensor), membrane potential dye, cAMP; P16473; AID 926; 73,000 tested, 0.48% active; Potency, µM (doses to about 57.1 µM), usual class: activators; active = well fitted activation curve with a large enough effect in the main read-out, with a control signal flat, not every such curve was filed as active; inconclusive = small, poorly fitted or top-dose-only effect, or a change in a side signal; inactive = no such curve, though single readings can be large or run the other way; reference of the percent scale not stated here;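 also: the control signal comes from parental cells without the receptor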
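cAMP rise detected as CNG-channel membrane depolarization by fluorescent dye (emission 590 nm), 30 min after compound, following 60 min dye loading containing 100 uM RO 20-1724 at room temperature. Cells: TSHR/CNG HEK 293, with parental CNG HEK 293 as control.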
Large screens that a line does not name were inactive. Rows were chosen to be rich in hits. Some 7.6% of all compounds tested hit in one or more screens of this group. Unless noted, calls follow the shape of the dose curve; as a rule, active = well fitted curve in the direction sought with a large enough effect; inconclusive = small, poorly fitted or top-dose-only effect, or another doubt; inactive = no such curve, though single readings can be large; an effect the other way counts as inactive or inconclusive.

COc1cccc(-c2nc(NCCNC(C)=O)c3ccccc3n2)c1	CRE Fsk mod inconclusive, HEK293 cAMP cs inconclusive, TSHR agonist inconclusive
COc1ccc(-c2nnc3sc(CN4C(=O)c5ccccc5C4=O)nn23)cc1	CRE Fsk mod inconclusive, TSHR agonist 16µM
CCC(C)N(C(=O)Cn1nnc2ccccc21)C(C(=O)NCc1ccco1)c1cccc(OC)c1 (stereo not given)	HEK293 cAMP cs 15.8µM, TSHR agonist inconclusive
Cc1cccc(NC(=O)C2CCN(S(=O)(=O)c3cccc4cccnc34)CC2)n1	ERK AVP block 10µM
O=C(O)[C@H]1CN(C/C=C/P(=O)(O)O)CCN1	none (no result: CRE Fsk mod, Tau filament bind)
Cc1nc(N2CCN(c3ccccc3)CC2)c2c3c(sc2n1)CCC3	CRE Fsk mod 4µM, TSHR agonist 16µM
COc1cc(NCCC(=O)O)c2ncccc2c1	none
C[C@H]1C[C@]2(O[C@@H]2C)C(=O)O[C@@H]2CCN(C)C/C=C(/COC(=O)[C@]1(C)O)C2=O	none (no result: CRE Fsk mod, Tau filament bind, HEK293 cAMP cs, TSHR agonist)
CC1=CC(C)(C)N(C(=O)c2ccccc2)c2ccccc21	HEK293 cAMP cs inconclusive, TSHR agonist inconclusive
C=CCNC(=O)c1c(N)n(-c2cccc(S(N)(=O)=O)c2)c2nc3ccccc3nc12	CRE Fsk mod 10µM
S=c1nc(-c2ccccc2)n(Cc2ccco2)c2c1CCCC2	TSHR agonist 5.01µM (no result: CRE Fsk mod, Tau filament bind, ERK AVP block)
CCSc1nnc(-c2cccc(S(=O)(=O)N(CC)CC)c2)n1Cc1ccccc1	HEK293 cAMP cs 15.8µM, TSHR agonist inconclusive
COC(=O)CSc1nc(N2CCCCC2)c2c(c1C#N)CCCC2	none (no result: TSHR agonist)
COC(=O)CCCCCN1C(=O)NC(CC2CC2)C(C(=O)OCc2ccccc2)=C1C (stereo not given)	HEK293 cAMP cs inconclusive, ERK AVP block inconclusive, TSHR agonist inconclusive
CN1CCc2c(sc3c2c(=O)n(-c2ccccc2)c2nnc(SCc4ccc(F)cc4)n32)C1	Tau filament bind 3.98µM
O=C1c2ccccc2C(=O)c2c(O)c(O)cc(O)c21	ERK AVP block 31.6µM (no result: CRE Fsk mod, Tau filament bind, HEK293 cAMP cs, TSHR agonist)
O=S1(=O)N[C@H]2CC[C@@H]3NS(=O)(=O)N[C@H]4CC[C@H](N1)N4S(=O)(=O)N23	Tau filament bind 3.2µM
CCCC(=O)c1cc2ccccc2oc1=O	CRE Fsk mod inconclusive
C[C@@H](c1ccccc1)N1C(=O)[C@H]2[C@H]3[C@H](O)[C@H](O)C/C(=N/OCc4ccccc4)[C@H]3CC[C@@H]2C1=O	none (no result: CRE Fsk mod, Tau filament bind)
Cc1nc(NCc2ccccc2)c2nc(-c3ccccc3)n(C(C)CN(C)C)c2n1 (stereo not given)	none
COc1ccc(COC(=O)N/N=C2/C[C@@H](O)[C@@H](O)[C@@H]3[C@@H]4C(=O)N(C5CCCCC5)C(=O)[C@H]4CC[C@H]23)cc1	none (no result: CRE Fsk mod, Tau filament bind)
CCCC[C@@H]1CN2[C@H](c3ccc(Br)cc3)[C@@H](C)CC[C@H]2C(=O)O1	none (no result: CRE Fsk mod, Tau filament bind)
CC(C)C[C@@H](CC(=O)N[C@@H](CCC(=O)O)CC(=O)O)NC(=O)[C@@H]1CCCC[C@H]1NC(=O)C[C@H](CCCN)NC(=O)C[C@H](Cc1c[nH]c2ccccc12)NC(=O)[C@@H]1CCCC[C@H]1N	none (no result: ERK AVP block)
CCCCOC(=O)C(C#N)c1nc2ccccc2nc1N1CCN(Cc2ccc3c(c2)OCO3)CC1 (stereo not given)	CRE Fsk mod inconclusive, Tau filament bind 0.398µM, TSHR agonist inconclusive
COc1cccc(-c2cncnc2NCc2ccccc2)c1	HEK293 cAMP cs inconclusive, ERK AVP block 20µM, TSHR agonist inconclusive
CN(C)CCCN1c2ccccc2Sc2ccc3ccccc3c21	CRE Fsk mod inconclusive, Tau filament bind 2.51µM
Cc1cc(N2CCCCC2)nc(SCc2ccc(C#N)cc2)n1	CRE Fsk mod inconclusive, HEK293 cAMP cs 32µM, TSHR agonist inconclusive
O=C(C1CCN(S(=O)(=O)c2cccc3cccnc23)CC1)N1CCN(c2ccc(Cl)cc2)CC1	HEK293 cAMP cs inconclusive, ERK AVP block 7.9µM, TSHR agonist inconclusive
O=C1c2ccccc2C(Nc2ccc(-c3nc4ccccc4[nH]3)cc2)N1Cc1ccco1 (stereo not given)	ERK AVP block inconclusive
CCc1cc2c(nc1CC)CCN(CC/C(C)=N/OC[C@@H](O)COCc1ccco1)C2	none (no result: CRE Fsk mod, Tau filament bind)
Cc1cc(Nc2cccc(F)c2)nc(-c2ccccc2O)n1	CRE Fsk mod inconclusive, ERK AVP block 7.9µM, TSHR agonist inconclusive
CCCCOCCCn1c(-c2ccco2)nc2nc3ccccc3nc21	CRE Fsk mod 12.6µM, Tau filament bind 2µM
COC(=O)c1ccccc1NC(=O)c1cc(OC)cc(OC)c1	CRE Fsk mod inconclusive, HEK293 cAMP cs 25µM, TSHR agonist inconclusive
CCOC(=O)NCCc1c(C)nc2c(c(C)nn2C(C)(C)C)c1C	CRE Fsk mod 5.01µM (no result: TSHR agonist)
Cn1c(CCCOc2ccc(Cl)cc2Cl)nnc1SCC(=O)Nc1nccs1	HEK293 cAMP cs inconclusive, ERK AVP block 32µM, TSHR agonist inconclusive
FC(F)(F)c1ccc(N2CCN(c3cc(-c4ccccc4)nc4ncnn34)CC2)nc1	HEK293 cAMP cs 16µM, TSHR agonist inconclusive
O=C(CSc1nc2ccccc2c(=O)n1-c1ccc(Cl)cc1)c1ccco1	HEK293 cAMP cs 25.1µM, TSHR agonist inconclusive
O=C(NCc1ccccn1)C1COc2ccccc2O1 (stereo not given)	CRE Fsk mod 10µM, ERK AVP block inconclusive (no result: TSHR agonist)
COCCNC(=O)c1c(N)n(-c2cccc(C)c2)c2nc3ccccc3nc12	CRE Fsk mod 10µM
Cc1nc2c(c(=O)n1CCC1=CCCCC1)c1nc3ccccc3nc1n2/N=C/c1ccco1	CRE Fsk mod inconclusive, Tau filament bind 2µM
CN1CCN(c2nc3ccccc3nc2C(C#N)C(=O)OC2CCCCC2)CC1 (stereo not given)	CRE Fsk mod inconclusive, Tau filament bind 0.63µM, TSHR agonist inconclusive
NC(=NCc1ccc(Cl)c(Cl)c1)NC(=O)c1nc(Cl)c(N)nc1N	HEK293 cAMP cs inconclusive, TSHR agonist inconclusive
O=C(c1cc(C(F)(F)F)cc(C(F)(F)F)c1)N1CCC2(CCCN(c3ccncc3)C2)CC1	HEK293 cAMP cs 7.9µM, TSHR agonist inconclusive

Screens deposited in PubChem by National Center for Advancing Translational Sciences (NCATS).
